# Key:
# Assay in all cases: SPOT peptide array binding signal intensity (averaged, normalized) (arbitrary units (background-subtracted, floor 0; scale differs between SH3 domains)); higher = stronger binding of the SH3 domain to the peptide
# SpBzz1-D2 = target: SpBzz1-D2
# In short: (§1)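 GST-fused SH3 domains from four yeast species were expressed in E. coli BL21(DE3), purified on glutathione Sepharose and incubated at 10 μg/ml overnight at 4°C in TBS-based blocking buffer on cellulose membranes carrying synthetic 15-mer peptides, with cysteines replaced by serines. Bound protein was detected with anti-GST antibody, an HRP anti-mouse secondary and luminol, then imaged and quantified with Genespotter. Binding signal is the normalized, background-subtracted spot intensity averaged over replicates, in arbitrary units that differ between domains.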
# SpCyk3 = target: SpCyk3
# In short: as §1
# SpHof1 = target: SpHof1
# In short: as §1
# SpHof1-2 = target: SpHof1-2
# In short: as §1
# SpHof1-3 = target: SpHof1-3
# In short: as §1
# SpHse1 = target: SpHse1
# In short: as §1
# SpLsb1 = target: SpLsb1
# In short: as §1
# SpLsb4 = target: SpLsb4
# In short: as §1
# SpMyo1 = target: SpMyo1
# In short: as §1
# SpNbp2 = target: SpNbp2
# In short: as §1
# SpPex13 = target: SpPex13
# In short: as §1
# SpRvs167 = target: SpRvs167
# In short: as §1
# SpSla1-D1-D2 = target: SpSla1-D1-D2
# In short: as §1
# SpSla1-D3 = target: SpSla1-D3
# In short: as §1
# AgAbp1 = target: AgAbp1
# In short: as §1
# AgBbc1 = target: AgBbc1
# In short: as §1
# AgBem1-D1 = target: AgBem1-D1
# In short: as §1
# AgBzz1-D1 = target: AgBzz1-D1
# In short: as §1
# AgBzz1-D2 = target: AgBzz1-D2
# In short: as §1
# AgCyk3 = target: AgCyk3
# In short: as §1
# AgFus1 = target: AgFus1
# In short: as §1
# AgHof1 = target: AgHof1
# In short: as §1
# AgHse1 = target: AgHse1
# In short: as §1
# AgLsb1 = target: AgLsb1
# In short: as §1
# AgLsb4 = target: AgLsb4
# In short: as §1
# AgMyo5 = target: AgMyo5
# In short: as §1
# AgNbp2 = target: AgNbp2
# In short: as §1
# AgRvs167 = target: AgRvs167
# In short: as §1
# AgSho1 = target: AgSho1
# In short: as §1
# AgSla1-D1-D2 = target: AgSla1-D1-D2
# In short: as §1
# AgSla1-D3 = target: AgSla1-D3
# In short: as §1
# CaAbp1-D1 = target: CaAbp1-D1
# In short: as §1
# CaAbp1-D2 = target: CaAbp1-D2
# In short: as §1
# CaBbc1 = target: CaBbc1
# In short: as §1
# CaBem1-D1 = target: CaBem1-D1
# In short: as §1
# CaBzz1-D1 = target: CaBzz1-D1
# In short: as §1
# CaBzz1-D2 = target: CaBzz1-D2
# In short: as §1
# CaCyk3 = target: CaCyk3
# In short: as §1
# CaFus1 = target: CaFus1
# In short: as §1
# CaHof1 = target: CaHof1
# In short: as §1
# CaHse1 = target: CaHse1
# In short: as §1
# CaLsb1 = target: CaLsb1
# In short: as §1
# CaLsb4 = target: CaLsb4
# In short: as §1
# CaMyo5 = target: CaMyo5
# In short: as §1
# CaNbp2 = target: CaNbp2
# In short: as §1
# CaRvs167 = target: CaRvs167
# In short: as §1
# CaRvs167-3 = target: CaRvs167-3
# In short: as §1
# CaSho1 = target: CaSho1
# In short: as §1
# CaSla1-D1-D2 = target: CaSla1-D1-D2
# In short: as §1
# CaSla1-D3 = target: CaSla1-D3
# In short: as §1
# ScAbp1 = target: ScAbp1
# In short: as §1
# ScBbc1 = target: ScBbc1
# In short: as §1
# ScBem1-D1 = target: ScBem1-D1
# In short: as §1
# ScBzz1-D1 = target: ScBzz1-D1
# In short: as §1
# ScBzz1-D2 = target: ScBzz1-D2
# In short: as §1
# ScCyk3 = target: ScCyk3
# In short: as §1
# ScFus1 = target: ScFus1
# In short: as §1
# ScHof1 = target: ScHof1
# In short: as §1
# ScHse1 = target: ScHse1
# In short: as §1
# ScLsb1 = target: ScLsb1
# In short: as §1
# ScLsb2 = target: ScLsb2
# In short: as §1
# ScLsb3 = target: ScLsb3
# In short: as §1
# ScLsb4 = target: ScLsb4
# In short: as §1
# ScMyo3 = target: ScMyo3
# In short: as §1
# ScMyo5 = target: ScMyo5
# In short: as §1
# ScNbp2 = target: ScNbp2
# In short: as §1
# ScPex13 = target: ScPex13
# In short: as §1
# ScRvs167 = target: ScRvs167
# In short: as §1
# ScSho1 = target: ScSho1
# In short: as §1
# ScSla1-D1-D2 = target: ScSla1-D1-D2
# In short: as §1
# ScSla1-D3 = target: ScSla1-D3
# In short: as §1
# SpAbp1-D1 = target: SpAbp1-D1
# In short: as §1
# SpBbc1 = target: SpBbc1
# In short: as §1
# SpBzz1-D1 = target: SpBzz1-D1
# In short: as §1
binder,measurement,setting,value
LYEAMPPTLPHRDWK,SPOT peptide array binding signal intensity,SpBzz1-D2,0.5
same,SPOT peptide array binding signal intensity,SpCyk3,3
same,SPOT peptide array binding signal intensity,SpHof1,2
same,SPOT peptide array binding signal intensity,SpHof1-2,2
same,SPOT peptide array binding signal intensity,SpHof1-3,0.5
same,SPOT peptide array binding signal intensity,SpHse1,78.5
same,SPOT peptide array binding signal intensity,SpLsb1,2.25
same,SPOT peptide array binding signal intensity,SpLsb4,1290
same,SPOT peptide array binding signal intensity,SpMyo1,32.5
same,SPOT peptide array binding signal intensity,SpNbp2,22.5
same,SPOT peptide array binding signal intensity,SpPex13,38.5
same,SPOT peptide array binding signal intensity,SpRvs167,282
same,SPOT peptide array binding signal intensity,SpSla1-D1-D2,1
same,SPOT peptide array binding signal intensity,SpSla1-D3,21
PPIPNAPLSPAPAVP,SPOT peptide array binding signal intensity,AgAbp1,1
same,SPOT peptide array binding signal intensity,AgBbc1,≤ 0
same,SPOT peptide array binding signal intensity,AgBem1-D1,18.5
same,SPOT peptide array binding signal intensity,AgBzz1-D1,≤ 0
same,SPOT peptide array binding signal intensity,AgBzz1-D2,≤ 0
same,SPOT peptide array binding signal intensity,AgCyk3,≤ 0
same,SPOT peptide array binding signal intensity,AgFus1,2
same,SPOT peptide array binding signal intensity,AgHof1,1
same,SPOT peptide array binding signal intensity,AgHse1,2.5
same,SPOT peptide array binding signal intensity,AgLsb1,3
same,SPOT peptide array binding signal intensity,AgLsb4,9
same,SPOT peptide array binding signal intensity,AgMyo5,1300
same,SPOT peptide array binding signal intensity,AgNbp2,3.5
same,SPOT peptide array binding signal intensity,AgRvs167,0.167
same,SPOT peptide array binding signal intensity,AgSho1,≤ 0
same,SPOT peptide array binding signal intensity,AgSla1-D1-D2,1
same,SPOT peptide array binding signal intensity,AgSla1-D3,≤ 0
same,SPOT peptide array binding signal intensity,CaAbp1-D1,≤ 0
same,SPOT peptide array binding signal intensity,CaAbp1-D2,≤ 0
same,SPOT peptide array binding signal intensity,CaBbc1,2
same,SPOT peptide array binding signal intensity,CaBem1-D1,7
same,SPOT peptide array binding signal intensity,CaBzz1-D1,≤ 0
same,SPOT peptide array binding signal intensity,CaBzz1-D2,10.5
same,SPOT peptide array binding signal intensity,CaCyk3,≤ 0
same,SPOT peptide array binding signal intensity,CaFus1,59
same,SPOT peptide array binding signal intensity,CaHof1,≤ 0
same,SPOT peptide array binding signal intensity,CaHse1,0.5
same,SPOT peptide array binding signal intensity,CaLsb1,≤ 0
same,SPOT peptide array binding signal intensity,CaLsb4,≤ 0
same,SPOT peptide array binding signal intensity,CaMyo5,952
same,SPOT peptide array binding signal intensity,CaNbp2,15.5
same,SPOT peptide array binding signal intensity,CaRvs167,≤ 0
same,SPOT peptide array binding signal intensity,CaRvs167-3,2.5
same,SPOT peptide array binding signal intensity,CaSho1,9
same,SPOT peptide array binding signal intensity,CaSla1-D1-D2,≤ 0
same,SPOT peptide array binding signal intensity,CaSla1-D3,≤ 0
same,SPOT peptide array binding signal intensity,ScAbp1,0.5
same,SPOT peptide array binding signal intensity,ScBbc1,≤ 0
same,SPOT peptide array binding signal intensity,ScBem1-D1,≤ 0
same,SPOT peptide array binding signal intensity,ScBzz1-D1,4
same,SPOT peptide array binding signal intensity,ScBzz1-D2,7.5
same,SPOT peptide array binding signal intensity,ScCyk3,2.5
same,SPOT peptide array binding signal intensity,ScFus1,≤ 0
same,SPOT peptide array binding signal intensity,ScHof1,≤ 0
same,SPOT peptide array binding signal intensity,ScHse1,1.5
same,SPOT peptide array binding signal intensity,ScLsb1,2.5
same,SPOT peptide array binding signal intensity,ScLsb2,4.5
same,SPOT peptide array binding signal intensity,ScLsb3,≤ 0
same,SPOT peptide array binding signal intensity,ScLsb4,≤ 0
same,SPOT peptide array binding signal intensity,ScMyo3,2660
same,SPOT peptide array binding signal intensity,ScMyo5,1550
same,SPOT peptide array binding signal intensity,ScNbp2,7.5
same,SPOT peptide array binding signal intensity,ScPex13,7.63e-06
same,SPOT peptide array binding signal intensity,ScRvs167,≤ 0
same,SPOT peptide array binding signal intensity,ScSho1,≤ 0
same,SPOT peptide array binding signal intensity,ScSla1-D1-D2,≤ 0
same,SPOT peptide array binding signal intensity,ScSla1-D3,1.25
same,SPOT peptide array binding signal intensity,SpAbp1-D1,≤ 0
same,SPOT peptide array binding signal intensity,SpBbc1,0.5
same,SPOT peptide array binding signal intensity,SpBzz1-D1,≤ 0
same,SPOT peptide array binding signal intensity,SpBzz1-D2,0.5
same,SPOT peptide array binding signal intensity,SpCyk3,1
same,SPOT peptide array binding signal intensity,SpHof1,≤ 0
same,SPOT peptide array binding signal intensity,SpHof1-2,1
same,SPOT peptide array binding signal intensity,SpHof1-3,1
same,SPOT peptide array binding signal intensity,SpHse1,23
same,SPOT peptide array binding signal intensity,SpLsb1,≤ 0
same,SPOT peptide array binding signal intensity,SpLsb4,≤ 0
same,SPOT peptide array binding signal intensity,SpMyo1,946
same,SPOT peptide array binding signal intensity,SpNbp2,≤ 0
same,SPOT peptide array binding signal intensity,SpPex13,≤ 0
same,SPOT peptide array binding signal intensity,SpRvs167,≤ 0
same,SPOT peptide array binding signal intensity,SpSla1-D1-D2,≤ 0
same,SPOT peptide array binding signal intensity,SpSla1-D3,≤ 0
NFKRLLPRDPSEKSS,SPOT peptide array binding signal intensity,AgAbp1,1
same,SPOT peptide array binding signal intensity,AgBbc1,0.75
same,SPOT peptide array binding signal intensity,AgBem1-D1,105
same,SPOT peptide array binding signal intensity,AgBzz1-D1,6
same,SPOT peptide array binding signal intensity,AgBzz1-D2,35
same,SPOT peptide array binding signal intensity,AgCyk3,0.5
same,SPOT peptide array binding signal intensity,AgFus1,311
same,SPOT peptide array binding signal intensity,AgHof1,32
same,SPOT peptide array binding signal intensity,AgHse1,2610
same,SPOT peptide array binding signal intensity,AgLsb1,2.5
same,SPOT peptide array binding signal intensity,AgLsb4,50
same,SPOT peptide array binding signal intensity,AgMyo5,1
same,SPOT peptide array binding signal intensity,AgNbp2,≤ 0
same,SPOT peptide array binding signal intensity,AgRvs167,2
same,SPOT peptide array binding signal intensity,AgSho1,99.5
same,SPOT peptide array binding signal intensity,AgSla1-D1-D2,15.5
same,SPOT peptide array binding signal intensity,AgSla1-D3,5.5
same,SPOT peptide array binding signal intensity,CaAbp1-D1,126
same,SPOT peptide array binding signal intensity,CaAbp1-D2,30
same,SPOT peptide array binding signal intensity,CaBbc1,≤ 0
same,SPOT peptide array binding signal intensity,CaBem1-D1,≤ 0
same,SPOT peptide array binding signal intensity,CaBzz1-D1,≤ 0
same,SPOT peptide array binding signal intensity,CaBzz1-D2,17.8
same,SPOT peptide array binding signal intensity,CaCyk3,≤ 0
same,SPOT peptide array binding signal intensity,CaFus1,970
same,SPOT peptide array binding signal intensity,CaHof1,0.5
same,SPOT peptide array binding signal intensity,CaHse1,81
same,SPOT peptide array binding signal intensity,CaLsb1,0.5
same,SPOT peptide array binding signal intensity,CaLsb4,≤ 0
same,SPOT peptide array binding signal intensity,CaMyo5,7

# — the supplement of paper PMC4466140
